According to PubChem BioAssay (Tox21):
Records with an inconclusive call do not appear. Where a call stands in place of a potency, no number is given. Active and inactive are the calls of the source. Calls follow the shape of the dose curve; as a rule, active = well fitted cell-killing curve with a large enough effect in the repeat runs; inconclusive = weak or mixed curves, or effect the other way; inactive = flat fitted curve, though single readings scatter.

experiment: cAMP Responsive Elements (CRE) small molecule antagonists, cell-based qHTS assay: qHTS cell viability counter screen (AID 2060913); conditions: CRE-bla HEK293T viability, CellTiter-Glo luminescence, 5 h; series mostly up to 92.4 µM; also: nearly all actives have a fitted effect of over 40% in size
Outline: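 HEK293T CRE-bla, 2,000 cells/well, 18 h preincubation; cpd in DMSO + NKH477 0.25 uM final, 3 h 37 C/5% CO2; LiveBLAzer 2 h RT, then CellTiter-Glo 30 min RT, luminescence.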

Structure (SMILES)	Potency
Cc1coc2c1CCC(C)C2 (stereo not drawn)	inactive
O=C(O)C(F)(F)C(F)(F)C(F)(F)C(F)(F)C(F)(F)C(F)(F)C(F)(F)C(F)(F)F	inactive
Cc1ccc(N)cc1	inactive
CCCCN(CCCC)N=O	inactive
CC(C)C1(C)N=C(c2ncccc2C(=O)O)NC1=O (stereo not drawn)	inactive
Cc1ccc(N=C=O)cc1N=C=O	inactive
C=CCN(CC=C)C(=O)C(Cl)Cl	inactive
CCCN(CCCl)c1c([N+](=O)[O-])cc(C(F)(F)F)cc1[N+](=O)[O-]	inactive
CCC1(c2ccccc2)C(=O)NC(=O)NC1=O	inactive
Clc1ccccc1Cl	inactive
O=C/C=C/c1ccco1	inactive
CN1C(=O)CCS(=O)(=O)C1c1ccc(Cl)cc1 (stereo not drawn)	inactive
CCOC(=O)CP(=O)(OCC)OCC	inactive

experiment: cAMP Responsive Elements (CRE) small molecule agonists, cell-based qHTS assay: qHTS cell viability counter screen (AID 2060914); conditions: CRE-bla HEK293T viability, CellTiter-Glo luminescence, 5 h; series mostly up to 92.4 µM; also: nearly all actives have a fitted effect of over 50% in size
Outline: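 Cytotoxicity was measured as ATP luminescence (CellTiter-Glo, 30 min at room temperature) in the same wells as the CRE-bla FRET read-out. HEK293T CRE-bla cells had 3 h compound exposure at 37C/5% CO2.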

Structure (SMILES)	Potency
c1ccc2c(c1)OCC(C1=NCCN1)O2 (stereo not drawn)	inactive
CCCN(CC)CC1COC2(CCC(C(C)(C)C)CC2)O1 (stereo not drawn)	inactive
Nc1ccc(-c2ccccc2)cc1	inactive
CON(C)C(=O)Nc1ccc(Cl)cc1	inactive
O=P(OCC(Br)CBr)(OCC(Br)CBr)OCC(Br)CBr (stereo not drawn)	inactive
C[C@]12CC[C@H]3[C@@H](CCC4=CC(=O)CC[C@@H]43)[C@@H]1CC[C@@H]2OC(=O)CCc1ccco1	inactive
NC1(c2ccccc2)CCCCC1	inactive
O=C(CCl)CCl	inactive
Oc1ccccc1Br	inactive
Clc1ccc(C2(Cn3cncn3)CC(Br)CO2)c(Cl)c1 (stereo not drawn)	inactive
ClCCOCCCl	inactive
O=c1oc2ccccc2c(O)c1C1CCCc2ccccc21 (stereo not drawn)	inactive
COc1ccc(C(=O)N2CCCC2=O)cc1	inactive
CC(C)(C#N)C(C)(C)C#N	inactive
Clc1cccc(Cl)c1Cl	inactive
Cc1ncc(CNC(=O)N(CCCl)N=O)c(N)n1	inactive
O=c1ccc(=O)[nH][nH]1	inactive
Cn1[nH]nnc1=S	inactive
O=NN1CCCCCCC1	inactive
COC[C@H](C)N(C(=O)CCl)c1c(C)csc1C	inactive

Structure (SMILES)	Potency
CC1CC(=O)O1 (stereo not drawn)	inactive
CCOC(=O)C(Cl)Cc1cc(-n2nc(C)n(C(F)F)c2=O)c(F)cc1Cl (stereo not drawn)	inactive
ClCBr	inactive
CCN(CC)C(=O)N[C@@H]1C=C2c3cccc4[nH]cc(c34)C[C@@H]2N(C)C1	inactive
CC(C)C(Br)C(=O)NC(N)=O (stereo not drawn)	inactive
COC(N)=O	inactive
O=c1c(C2CC(c3ccc(-c4ccc(Br)cc4)cc3)Cc3ccccc32)c(O)sc2ccccc12 (stereo not drawn)	inactive
Cc1coc2c1CCC(C)C2 (stereo not drawn)	inactive
O=C(O)C(F)(F)C(F)(F)C(F)(F)C(F)(F)C(F)(F)C(F)(F)C(F)(F)C(F)(F)F	inactive
Cc1ccc(N)cc1	inactive
CCCCN(CCCC)N=O	inactive
CC(C)C1(C)N=C(c2ncccc2C(=O)O)NC1=O (stereo not drawn)	inactive
Cc1ccc(N=C=O)cc1N=C=O	inactive
C=CCN(CC=C)C(=O)C(Cl)Cl	inactive
CCCN(CCCl)c1c([N+](=O)[O-])cc(C(F)(F)F)cc1[N+](=O)[O-]	inactive
CCC1(c2ccccc2)C(=O)NC(=O)NC1=O	inactive
Clc1ccccc1Cl	inactive
O=C/C=C/c1ccco1	inactive
CN1C(=O)CCS(=O)(=O)C1c1ccc(Cl)cc1 (stereo not drawn)	inactive
CCOC(=O)CP(=O)(OCC)OCC	inactive
